In ChEMBL document CHEMBL1961873, “Compounds: GSK PKIS; Assays: Nanosyn kinase panel” (2012):

Tests used:
[1] = target: Ribosomal protein S6 kinase alpha-6 (Homo sapiens) (UniProt Q9UK32); conditions: at 1 µM;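 further: each value is a mean inhibition of RSK4 from a GSK PKIS panel screen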
[2] = target: T1, Serine/threonine-protein kinase Sgk1 (Homo sapiens) (UniProt O00141); conditions: at 0.1 µM
T1 sequence (whole entry): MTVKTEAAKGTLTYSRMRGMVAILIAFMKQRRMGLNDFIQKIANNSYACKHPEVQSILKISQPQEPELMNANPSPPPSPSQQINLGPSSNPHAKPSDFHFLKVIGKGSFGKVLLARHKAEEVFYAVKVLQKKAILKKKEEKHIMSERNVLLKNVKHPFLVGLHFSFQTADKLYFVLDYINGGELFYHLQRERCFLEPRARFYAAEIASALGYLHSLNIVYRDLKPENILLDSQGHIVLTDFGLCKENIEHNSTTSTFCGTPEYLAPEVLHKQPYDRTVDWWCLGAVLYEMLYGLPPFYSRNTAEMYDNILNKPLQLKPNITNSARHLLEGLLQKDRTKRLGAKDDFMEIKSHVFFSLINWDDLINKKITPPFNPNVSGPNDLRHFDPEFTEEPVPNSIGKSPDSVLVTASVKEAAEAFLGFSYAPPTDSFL

[3] = target: T1, Serine/threonine-protein kinase Sgk1 (Homo sapiens); conditions: at 1 µM
[4] = target: T2, Serine/threonine-protein kinase Sgk2 (Homo sapiens) (UniProt Q9HBY8); conditions: at 0.1 µM
T2 sequence (whole entry): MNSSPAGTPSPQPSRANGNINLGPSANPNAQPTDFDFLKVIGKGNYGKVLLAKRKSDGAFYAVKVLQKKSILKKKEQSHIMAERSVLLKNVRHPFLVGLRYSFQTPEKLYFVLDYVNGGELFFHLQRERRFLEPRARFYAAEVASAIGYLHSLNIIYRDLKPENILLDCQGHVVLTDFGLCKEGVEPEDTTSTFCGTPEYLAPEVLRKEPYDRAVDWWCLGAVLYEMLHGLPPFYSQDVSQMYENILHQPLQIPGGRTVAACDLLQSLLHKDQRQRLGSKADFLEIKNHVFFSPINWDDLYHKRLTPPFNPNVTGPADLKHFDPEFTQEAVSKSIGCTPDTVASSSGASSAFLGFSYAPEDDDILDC

[5] = target: T2, Serine/threonine-protein kinase Sgk2 (Homo sapiens); conditions: at 1 µM
[6] = target: T3, Serine/threonine-protein kinase Sgk3 (Homo sapiens) (UniProt Q96BR1); conditions: at 0.1 µM
T3 sequence (whole entry): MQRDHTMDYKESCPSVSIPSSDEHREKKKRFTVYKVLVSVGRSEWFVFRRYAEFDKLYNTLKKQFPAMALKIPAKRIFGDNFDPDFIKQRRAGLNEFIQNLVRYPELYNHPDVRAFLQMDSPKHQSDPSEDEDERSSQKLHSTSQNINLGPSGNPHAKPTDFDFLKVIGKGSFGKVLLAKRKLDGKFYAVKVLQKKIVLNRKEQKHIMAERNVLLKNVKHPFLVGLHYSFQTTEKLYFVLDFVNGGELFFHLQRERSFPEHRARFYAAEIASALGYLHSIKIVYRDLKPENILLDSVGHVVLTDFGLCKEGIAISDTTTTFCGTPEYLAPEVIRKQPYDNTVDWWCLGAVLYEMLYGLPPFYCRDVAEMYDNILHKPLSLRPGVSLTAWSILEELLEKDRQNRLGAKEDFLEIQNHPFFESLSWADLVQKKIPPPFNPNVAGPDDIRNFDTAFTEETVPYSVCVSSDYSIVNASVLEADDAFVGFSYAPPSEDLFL

[7] = target: T3, Serine/threonine-protein kinase Sgk3 (Homo sapiens); conditions: at 1 µM
[8] = target: 5'-AMP-activated protein kinase catalytic subunit alpha-1 (Homo sapiens) (UniProt Q13131); conditions: at 0.1 µM
Chain of 5'-AMP-activated protein kinase catalytic subunit alpha-1 (Homo sapiens) (Q13131 whole entry, looked up): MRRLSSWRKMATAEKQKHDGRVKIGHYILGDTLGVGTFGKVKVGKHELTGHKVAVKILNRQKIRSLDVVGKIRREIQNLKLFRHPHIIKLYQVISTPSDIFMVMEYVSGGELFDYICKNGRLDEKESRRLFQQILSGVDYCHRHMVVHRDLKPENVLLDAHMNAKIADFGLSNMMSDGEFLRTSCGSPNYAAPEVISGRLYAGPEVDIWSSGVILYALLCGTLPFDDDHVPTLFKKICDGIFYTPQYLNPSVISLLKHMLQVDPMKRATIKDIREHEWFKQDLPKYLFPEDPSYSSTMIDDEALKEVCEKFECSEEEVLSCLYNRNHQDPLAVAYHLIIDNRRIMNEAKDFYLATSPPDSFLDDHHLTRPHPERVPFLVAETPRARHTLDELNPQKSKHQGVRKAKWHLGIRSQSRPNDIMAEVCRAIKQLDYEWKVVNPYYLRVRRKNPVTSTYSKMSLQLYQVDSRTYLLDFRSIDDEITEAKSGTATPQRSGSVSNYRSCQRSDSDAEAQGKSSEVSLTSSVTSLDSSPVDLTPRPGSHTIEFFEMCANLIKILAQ

[9] = target: 5'-AMP-activated protein kinase catalytic subunit alpha-1 (Homo sapiens) (UniProt Q13131); conditions: at 1 µM
[10] = target: 5'-AMP-activated protein kinase catalytic subunit alpha-2 (Homo sapiens) (UniProt P54646); conditions: at 0.1 µM
Chain of 5'-AMP-activated protein kinase catalytic subunit alpha-2 (Homo sapiens) (P54646 whole entry, looked up): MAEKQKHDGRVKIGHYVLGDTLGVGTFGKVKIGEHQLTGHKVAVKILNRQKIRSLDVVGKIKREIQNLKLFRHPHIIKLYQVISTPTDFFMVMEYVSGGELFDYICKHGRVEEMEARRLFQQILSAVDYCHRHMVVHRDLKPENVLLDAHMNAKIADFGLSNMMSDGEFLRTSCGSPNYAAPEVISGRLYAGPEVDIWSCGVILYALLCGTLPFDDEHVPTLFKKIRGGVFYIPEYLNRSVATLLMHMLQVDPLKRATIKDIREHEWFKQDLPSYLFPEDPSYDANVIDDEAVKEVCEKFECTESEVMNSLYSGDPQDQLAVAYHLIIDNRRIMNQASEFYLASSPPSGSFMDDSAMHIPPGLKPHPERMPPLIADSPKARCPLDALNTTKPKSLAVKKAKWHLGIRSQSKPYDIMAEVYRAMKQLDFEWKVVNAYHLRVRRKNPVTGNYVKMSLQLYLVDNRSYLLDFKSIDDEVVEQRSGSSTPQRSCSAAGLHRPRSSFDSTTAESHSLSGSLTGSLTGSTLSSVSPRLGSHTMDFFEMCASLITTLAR

[11] = target: 5'-AMP-activated protein kinase catalytic subunit alpha-2 (Homo sapiens) (UniProt P54646); conditions: at 1 µM
[12] = target: T4, NUAK family SNF1-like kinase 1 (Homo sapiens) (UniProt O60285); conditions: at 0.1 µM
T4 sequence (whole entry): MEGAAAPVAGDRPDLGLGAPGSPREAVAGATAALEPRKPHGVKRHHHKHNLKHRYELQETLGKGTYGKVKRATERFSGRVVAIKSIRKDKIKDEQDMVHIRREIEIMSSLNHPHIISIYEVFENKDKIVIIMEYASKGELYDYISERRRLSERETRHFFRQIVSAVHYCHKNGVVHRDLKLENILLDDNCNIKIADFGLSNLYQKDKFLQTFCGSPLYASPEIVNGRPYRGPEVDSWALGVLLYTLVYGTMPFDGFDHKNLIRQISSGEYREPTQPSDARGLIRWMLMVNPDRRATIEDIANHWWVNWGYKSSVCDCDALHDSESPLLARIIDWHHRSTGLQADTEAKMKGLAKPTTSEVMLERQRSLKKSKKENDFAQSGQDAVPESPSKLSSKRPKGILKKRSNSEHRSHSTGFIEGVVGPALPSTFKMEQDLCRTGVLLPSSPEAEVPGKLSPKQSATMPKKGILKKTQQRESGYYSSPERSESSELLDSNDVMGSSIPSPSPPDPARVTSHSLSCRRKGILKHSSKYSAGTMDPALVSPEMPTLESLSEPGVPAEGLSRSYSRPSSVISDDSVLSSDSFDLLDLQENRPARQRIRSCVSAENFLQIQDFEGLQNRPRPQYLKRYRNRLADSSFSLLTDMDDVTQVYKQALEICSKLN

[13] = target: T4, NUAK family SNF1-like kinase 1 (Homo sapiens); conditions: at 1 µM
[14] = target: T5, Serine/threonine-protein kinase BRSK1 (Homo sapiens) (UniProt Q8TDC3); conditions: at 0.1 µM
T5 sequence (whole entry): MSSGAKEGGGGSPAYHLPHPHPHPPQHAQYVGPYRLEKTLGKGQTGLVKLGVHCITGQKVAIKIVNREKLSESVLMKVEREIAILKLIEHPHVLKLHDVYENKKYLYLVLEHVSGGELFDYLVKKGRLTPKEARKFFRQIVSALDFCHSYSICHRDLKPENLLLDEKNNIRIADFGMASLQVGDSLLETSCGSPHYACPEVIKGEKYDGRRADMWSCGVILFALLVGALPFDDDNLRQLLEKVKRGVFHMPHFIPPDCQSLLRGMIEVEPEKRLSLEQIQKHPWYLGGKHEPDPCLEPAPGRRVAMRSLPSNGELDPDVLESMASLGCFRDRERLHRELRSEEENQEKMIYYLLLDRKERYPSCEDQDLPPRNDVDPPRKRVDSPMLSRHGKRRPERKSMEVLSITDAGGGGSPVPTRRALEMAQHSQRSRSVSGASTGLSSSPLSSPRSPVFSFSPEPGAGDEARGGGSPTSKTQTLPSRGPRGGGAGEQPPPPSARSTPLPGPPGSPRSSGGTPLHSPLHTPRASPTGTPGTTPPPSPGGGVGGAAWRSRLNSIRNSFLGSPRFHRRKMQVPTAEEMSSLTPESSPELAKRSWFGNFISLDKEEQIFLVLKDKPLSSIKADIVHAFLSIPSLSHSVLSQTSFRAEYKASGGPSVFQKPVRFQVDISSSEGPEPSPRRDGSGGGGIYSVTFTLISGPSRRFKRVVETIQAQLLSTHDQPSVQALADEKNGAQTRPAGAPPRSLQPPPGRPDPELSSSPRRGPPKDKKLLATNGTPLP

[15] = target: T5, Serine/threonine-protein kinase BRSK1 (Homo sapiens); conditions: at 1 µM
[16] = target: T6, Serine/threonine-protein kinase BRSK2 (Homo sapiens) (UniProt Q8IWQ3); conditions: at 0.1 µM
T6 sequence (whole entry): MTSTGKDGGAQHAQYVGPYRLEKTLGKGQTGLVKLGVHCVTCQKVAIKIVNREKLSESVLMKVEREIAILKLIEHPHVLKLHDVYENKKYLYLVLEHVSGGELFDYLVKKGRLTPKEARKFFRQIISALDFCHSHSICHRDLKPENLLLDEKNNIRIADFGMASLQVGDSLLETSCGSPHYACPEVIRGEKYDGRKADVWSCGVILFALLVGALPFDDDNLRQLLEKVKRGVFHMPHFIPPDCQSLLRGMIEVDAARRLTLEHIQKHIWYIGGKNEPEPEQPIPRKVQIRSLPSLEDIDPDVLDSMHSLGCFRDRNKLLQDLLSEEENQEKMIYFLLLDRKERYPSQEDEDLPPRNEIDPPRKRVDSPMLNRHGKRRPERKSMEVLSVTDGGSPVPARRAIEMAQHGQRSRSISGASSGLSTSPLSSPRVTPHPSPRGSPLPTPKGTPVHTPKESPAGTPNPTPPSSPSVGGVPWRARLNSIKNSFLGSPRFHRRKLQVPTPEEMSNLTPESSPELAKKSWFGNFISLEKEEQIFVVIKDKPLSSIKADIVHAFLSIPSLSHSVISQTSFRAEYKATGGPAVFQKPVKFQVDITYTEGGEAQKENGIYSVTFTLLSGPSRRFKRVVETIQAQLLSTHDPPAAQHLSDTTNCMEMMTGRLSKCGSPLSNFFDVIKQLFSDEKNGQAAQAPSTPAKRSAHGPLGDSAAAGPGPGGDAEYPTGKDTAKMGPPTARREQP

[17] = target: T6, Serine/threonine-protein kinase BRSK2 (Homo sapiens); conditions: at 1 µM
[18] = target: Calcium/calmodulin-dependent protein kinase type 1D (Homo sapiens) (UniProt Q8IU85); conditions: at 0.1 µM
Chain of Calcium/calmodulin-dependent protein kinase type 1D (Homo sapiens) (Q8IU85 whole entry, looked up): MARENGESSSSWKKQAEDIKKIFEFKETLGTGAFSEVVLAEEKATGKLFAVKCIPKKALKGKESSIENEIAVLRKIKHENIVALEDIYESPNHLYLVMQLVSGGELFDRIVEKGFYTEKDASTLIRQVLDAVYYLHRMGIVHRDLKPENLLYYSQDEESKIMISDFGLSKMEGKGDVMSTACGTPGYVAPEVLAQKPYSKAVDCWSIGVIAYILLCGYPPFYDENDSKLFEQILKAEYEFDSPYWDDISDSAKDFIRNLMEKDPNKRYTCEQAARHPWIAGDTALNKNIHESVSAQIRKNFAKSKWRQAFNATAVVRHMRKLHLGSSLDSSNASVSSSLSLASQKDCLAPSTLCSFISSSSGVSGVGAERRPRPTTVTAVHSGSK

[19] = target: Calcium/calmodulin-dependent protein kinase type 1D (Homo sapiens) (UniProt Q8IU85); conditions: at 1 µM
[20] = target: Calcium/calmodulin-dependent protein kinase type II subunit alpha (Homo sapiens) (UniProt Q9UQM7); conditions: at 0.1 µM;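 further: reported values are averages (mean inhibition of CAMK2A)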
Chain of Calcium/calmodulin-dependent protein kinase type II subunit alpha (Homo sapiens) (Q9UQM7 whole entry): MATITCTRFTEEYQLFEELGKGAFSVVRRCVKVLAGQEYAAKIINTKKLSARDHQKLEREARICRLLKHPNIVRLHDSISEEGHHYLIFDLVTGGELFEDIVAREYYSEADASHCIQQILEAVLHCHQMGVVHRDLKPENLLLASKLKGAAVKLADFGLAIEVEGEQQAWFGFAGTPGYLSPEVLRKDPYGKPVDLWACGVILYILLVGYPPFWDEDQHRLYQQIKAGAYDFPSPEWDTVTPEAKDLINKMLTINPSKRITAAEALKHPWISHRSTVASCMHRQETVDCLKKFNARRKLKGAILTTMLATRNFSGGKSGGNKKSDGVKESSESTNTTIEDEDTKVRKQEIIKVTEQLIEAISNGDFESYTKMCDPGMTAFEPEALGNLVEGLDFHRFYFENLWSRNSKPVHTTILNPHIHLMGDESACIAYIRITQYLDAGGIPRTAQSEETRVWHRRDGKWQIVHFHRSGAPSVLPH

Chain of Ribosomal protein S6 kinase alpha-6 (Homo sapiens) (Q9UK32 whole entry): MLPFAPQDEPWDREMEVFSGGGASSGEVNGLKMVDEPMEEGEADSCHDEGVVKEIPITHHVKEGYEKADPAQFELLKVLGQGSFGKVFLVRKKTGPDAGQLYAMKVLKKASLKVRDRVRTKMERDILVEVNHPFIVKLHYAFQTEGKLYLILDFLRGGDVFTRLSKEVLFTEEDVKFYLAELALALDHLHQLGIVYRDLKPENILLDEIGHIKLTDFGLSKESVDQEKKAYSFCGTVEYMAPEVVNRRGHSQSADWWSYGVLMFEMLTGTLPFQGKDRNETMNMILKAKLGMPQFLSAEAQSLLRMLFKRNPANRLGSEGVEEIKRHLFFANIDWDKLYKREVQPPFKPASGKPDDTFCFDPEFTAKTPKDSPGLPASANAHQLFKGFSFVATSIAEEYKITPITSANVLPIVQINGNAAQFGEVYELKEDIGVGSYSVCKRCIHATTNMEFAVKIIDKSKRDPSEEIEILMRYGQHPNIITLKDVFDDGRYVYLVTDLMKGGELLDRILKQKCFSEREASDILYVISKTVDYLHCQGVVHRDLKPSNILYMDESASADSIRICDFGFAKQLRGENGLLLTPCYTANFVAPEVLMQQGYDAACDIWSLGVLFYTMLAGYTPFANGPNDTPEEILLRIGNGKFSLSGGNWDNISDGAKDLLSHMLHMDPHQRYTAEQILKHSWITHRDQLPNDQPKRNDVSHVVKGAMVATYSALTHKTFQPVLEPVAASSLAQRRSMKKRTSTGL

SMILES: CN(c1ccc(NC(=O)NCCN2CCOCC2)cc1)c1ccnc(Nc2ccc(CS(C)(=O)=O)cc2)n1
- inhibition [1]: 2.33%
- inhibition [2]: 2.3%
- inhibition [3]: 5%
- inhibition [4]: 1.89%
- inhibition [5]: 3.1%
- inhibition [6]: 4.46%
- inhibition [7]: 2.63%
- inhibition [8]: 3.65%
- inhibition [9]: 4.22%
- inhibition [10]: 0.93%
- inhibition [11]: 4.4%
- inhibition [12]: 8.2%
- inhibition [13]: 41.6%
- inhibition [14]: -2.24%
- inhibition [15]: 4.74%
- inhibition [16]: 2.43%
- inhibition [17]: 5.48%
- inhibition [18]: -0.41%
- inhibition [19]: 0.15%
- inhibition [20]: 1.72%

SMILES: CC1=C(C(=O)Nc2ccc3[nH]nc(C)c3c2)C(c2ccc(C(F)(F)F)cc2)CC(=O)N1 (stereo not given)
- inhibition [1]: 18.9%
- inhibition [2]: 2.07%
- inhibition [3]: 7.21%
- inhibition [4]: 0.38%
- inhibition [5]: 5.99%
- inhibition [6]: 1.33%
- inhibition [7]: 6.15%
- inhibition [8]: 4.08%
- inhibition [9]: 24.4%
- inhibition [10]: -0.12%
- inhibition [11]: 7.41%
- inhibition [12]: 6.8%
- inhibition [13]: 31.1%
- inhibition [14]: 4.32%
- inhibition [15]: 21.3%
- inhibition [16]: 6.42%
- inhibition [17]: 32.6%
- inhibition [18]: 0.54%
- inhibition [19]: 2.58%
- inhibition [20]: 1.45%

SMILES: NC(=O)c1ccc2c(-c3ccnc(NCCCO)n3)c(-c3ccc(F)cc3)nn2c1
- inhibition [1]: 2.84%
- inhibition [2]: 2.62%
- inhibition [3]: 2.32%
- inhibition [4]: 4.31%
- inhibition [5]: 1.91%
- inhibition [6]: 2.16%
- inhibition [7]: 1.28%
- inhibition [8]: 2.28%
- inhibition [9]: 7.4%
- inhibition [10]: 3.45%
- inhibition [11]: 4.65%
- inhibition [12]: 2.9%
- inhibition [13]: 4.34%
- inhibition [14]: 2.91%
- inhibition [15]: 4.68%
- inhibition [16]: 2.27%
- inhibition [17]: 3.75%
- inhibition [18]: -0.23%
- inhibition [19]: 1.6%
- inhibition [20]: 3.83%

SMILES: O=C(O[C@H]1CN[C@H](C#Cc2cc3ncnc(Nc4ccc5c(cnn5Cc5ccccc5)c4)c3s2)C1)N1CCOCC1
- inhibition [1]: -1.11%
- inhibition [2]: -0.09%
- inhibition [3]: -1.15%
- inhibition [4]: -1.55%
- inhibition [5]: 4.74%
- inhibition [6]: -2.07%
- inhibition [7]: 0.07%
- inhibition [8]: 1.24%
- inhibition [9]: 3.86%
- inhibition [10]: 2.29%
- inhibition [11]: 3.11%
- inhibition [12]: 3.37%
- inhibition [13]: 4.34%
- inhibition [14]: 0.74%
- inhibition [15]: 2.54%
- inhibition [16]: 1.3%
- inhibition [17]: 3.58%
- inhibition [18]: 0.26%
- inhibition [19]: 1.04%
- inhibition [20]: -0.77%
